Test results reported in the supplement of paper PMC6089552.
The campaign covered roughly 3,200 compounds. About 300 (9.4%) showed activity. The sample as a whole holds a higher share of actives than the screen did.

Test system: A673/TR/shEF
Experiment: cell viability (LOESS-normalised, relative to median of negative controls) (log2 ratio); higher = more viable cells (less compound effect), active = hit call of the paper (over 3 MAD below the median)
Conditions: treatment time: 72 h
Summary of the method: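 A673/TR/shEF Ewing sarcoma cells were plated at 1,500 per well in 384-well plates and cultured with or without doxycycline, added 24 h before compounds, to induce EWS-FLI1 shRNA knockdown. Library compounds at two or more concentrations, alongside DMSO controls, were applied for three days. Cell viability was measured by CellTiter-Glo luminescence on an Envision reader. Readings were LOESS-corrected per plate, divided by the median of negative controls and log2-transformed, and hits were wells lying at least three median absolute deviations from the median of all screened wells.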

[1] = 0.25 µM, library screen: screen2, EWS-FLI1 expression: high (no doxycycline)
[2] = 0.25 µM, library screen: screen2, EWS-FLI1 expression: low (doxycycline-induced shRNA knockdown)
[3] = 2.5 µM, library screen: screen2, EWS-FLI1 expression: high (no doxycycline)
[4] = 2.5 µM, library screen: screen2, EWS-FLI1 expression: low (doxycycline-induced shRNA knockdown)
[5] = 0.025 µM, library screen: screen1, EWS-FLI1 expression: high (no doxycycline)
[6] = 0.025 µM, library screen: screen1, EWS-FLI1 expression: low (doxycycline-induced shRNA knockdown)
[7] = 0.25 µM, library screen: screen1, EWS-FLI1 expression: high (no doxycycline)
[8] = 0.25 µM, library screen: screen1, EWS-FLI1 expression: low (doxycycline-induced shRNA knockdown)
[9] = 2.5 µM, library screen: screen1, EWS-FLI1 expression: high (no doxycycline)
[10] = 2.5 µM, library screen: screen1, EWS-FLI1 expression: low (doxycycline-induced shRNA knockdown)
[11] = 25 µM, library screen: screen1, EWS-FLI1 expression: high (no doxycycline)
[12] = 25 µM, library screen: screen1, EWS-FLI1 expression: low (doxycycline-induced shRNA knockdown)
[13] = 0.103 µM, library screen: screen3, EWS-FLI1 expression: high (no doxycycline)
[14] = 0.103 µM, library screen: screen3, EWS-FLI1 expression: low (doxycycline-induced shRNA knockdown)
[15] = 0.308 µM, library screen: screen3, EWS-FLI1 expression: high (no doxycycline)
[16] = 0.308 µM, library screen: screen3, EWS-FLI1 expression: low (doxycycline-induced shRNA knockdown)
[17] = 0.926 µM, library screen: screen3, EWS-FLI1 expression: high (no doxycycline)
[18] = 0.926 µM, library screen: screen3, EWS-FLI1 expression: low (doxycycline-induced shRNA knockdown)
[19] = 2.8 µM, library screen: screen3, EWS-FLI1 expression: high (no doxycycline)
[20] = 2.8 µM, library screen: screen3, EWS-FLI1 expression: low (doxycycline-induced shRNA knockdown)
[21] = 8.3 µM, library screen: screen3, EWS-FLI1 expression: high (no doxycycline)
[22] = 8.3 µM, library screen: screen3, EWS-FLI1 expression: low (doxycycline-induced shRNA knockdown)
[23] = 25 µM, library screen: screen3, EWS-FLI1 expression: high (no doxycycline)
[24] = 25 µM, library screen: screen3, EWS-FLI1 expression: low (doxycycline-induced shRNA knockdown)

Measured: cell viability (log2)

CCCCCCCCCCCCCCCC(=O)NCCO
inactive: [1] 0.109 | [2] 0.0709 | [3] 0.0624 | [4] 0.0396

CCCCCCCCCCCCCCCC(=O)C1=C(O)[C@@H](CO)OC1=O
active: [9] -0.362 | [11] -0.293
inactive: [5] 0.213 | [6] 0.0909 | [7] 0.235 | [8] 0.112 | [10] 0.0271 | [12] -0.135

N#C/C(=C\c1cccc(Cl)c1)c1nc2ccccc2[nH]1
inactive: [7] 0.153 | [8] 0.256 | [9] 0.247 | [10] 0.148

O=C(OCc1ccccc1)c1ccccc1
inactive: [7] 0.0522 | [8] 0.0983 | [9] 0.0811 | [10] 0.112

CC(COc1ccccc1)NC(C)C(O)c1ccc(O)cc1 (stereo not drawn)
inactive: [7] 0.163 | [8] 0.0434 | [9] 0.178 | [10] 0.141

Oc1ccc(OCc2ccccc2)cc1
active: [19] -0.186 | [23] -0.212
inactive: [13] 0.123 | [14] -0.0268 | [15] 0.0306 | [16] 0.0601 | [17] 0.0336 | [18] -0.0221 | [20] 0.0872 | [21] -0.00746 | [22] 0.0842 | [24] 0.0776

C=C1CCC2OC2(C)CCC2C1CC2(C)C (stereo not drawn)
inactive: [7] 0.0308 | [8] 0.0474 | [9] 0.104 | [10] 0.0209

COc1ccc2c(c1OC)C(=O)O[C@H]2[C@@H]1c2ccccc2CCN1C
inactive: [7] 0.0344 | [8] 0.0398 | [9] 0.0365 | [10] -0.0658

CCC(C)C(NC)C(=O)O (stereo not drawn)
inactive: [7] 0.07 | [8] 0.0975 | [9] 0.13 | [10] -0.0496

COc1ccc(S(=O)(=O)N(CCO)c2ccccc2CN(C)C/C=C/c2ccc(Cl)cc2)cc1
active: [9] -0.284 | [11] -1.32 | [12] -0.531
inactive: [5] 0.202 | [6] -0.0138 | [7] 0.226 | [8] 0.0804 | [10] -0.0574

COc1cccc(NC(=O)/C=C/c2ccc(Cl)cc2)c1
inactive: [1] 0.303 | [2] 0.124 | [3] 0.272 | [4] 0.108

CC(=O)OCC(OC(C)=O)C(OC(C)=O)C(OC(C)=O)C(OC(C)=O)C(COC(C)=O)OC(C)=O (stereo not drawn)
inactive: [7] 0.1 | [8] 0.086 | [9] 0.176 | [10] -0.0056

CCn1cc(C(=O)O)c(=O)c2ccc(Cc3ccccc3)nc21
inactive: [1] 0.215 | [2] 0.061 | [3] 0.162 | [4] 0.124

COc1cc(CN2CCN(Cc3ccc([N+](=O)[O-])cc3)CC2)c([N+](=O)[O-])cc1OC
inactive: [7] 0.132 | [8] 0.09 | [9] 0.0515 | [10] 0.104

CC1(C)C[C@@H]2C(=O)CC[C@@H]3O[C@]3(C)CC[C@H]21
inactive: [7] 0.14 | [8] 0.0852 | [9] 0.132 | [10] 0.0776

CC1=C2C(=CO[C@H](C)[C@H]2C)C(=O)C(C(=O)O)=C1O
inactive: [7] 0.0243 | [8] 0.0421 | [9] 0.12 | [10] 0.0982

COc1ccc2nc([S@@+]([O-])Cc3ncc(C)c(OC)c3C)[nH]c2c1
inactive: [13] 0.0353 | [14] -0.0468 | [15] 0.00454 | [16] 2e-05 | [17] -0.0308 | [18] -0.0128 | [19] -0.0416 | [20] 0.00305 | [21] 0.0504 | [22] 0.0301 | [23] -0.0361 | [24] -0.0116

COc1ccc2nc([S+]([O-])Cc3ncc(C)c(OC)c3C)[nH]c2c1 (stereo not drawn)
inactive: [13] 0.0555 | [14] 0.0372 | [15] -0.0266 | [16] 0.0199 | [17] -0.0106 | [18] 0.0522 | [19] -0.0439 | [20] 0.0389 | [21] -0.0449 | [22] 0.0231 | [23] -0.03 | [24] -0.014

Cc1c(OCC(F)(F)F)ccnc1C[S+]([O-])c1nc2ccccc2[nH]1 (stereo not drawn)
active: [23] -0.241
inactive: [13] 0.0918 | [14] 0.101 | [7] 0.136 | [8] 0.0633 | [1] 0.166 | [2] 0.0843 | [15] 0.0516 | [16] 0.0264 | [17] 0.0709 | [18] 0.0884 | [9] 0.133 | [10] 0.126 | [3] 0.122 | [4] 0.0984 | [19] 0.0259 | [20] 0.0107 | [21] -0.0254 | [22] 0.0817 | [24] 0.0393

COC(=O)C[C@H]1C(C)(C)[C@@H](OC(C)=O)[C@@H]2CC3C4CC(=O)O[C@@H](c5ccoc5)[C@]4(C)CCC3[C@@]1(C)C2=O (stereo partly drawn)
inactive: [7] 0.0705 | [8] 0.0161 | [9] 0.14 | [10] 0.112

C=C1CCC(=O)C(C)CCC2C1CC2(C)C (stereo not drawn)
inactive: [7] 0.0584 | [8] -0.00925 | [9] 0.119 | [10] -0.105

COc1ccc(-c2oc3cc(O[C@@H]4O[C@H](CO)[C@@H](O)[C@H](O)[C@H]4O)c(OC)c(O)c3c(=O)c2OC)cc1O
inactive: [7] 0.0438 | [8] 0.127 | [9] 0.0949 | [10] 0.0982

O=C(O)C1CN(CCCP(=O)(O)O)CCN1 (stereo not drawn)
inactive: [1] 0.0853 | [2] 0.0707 | [3] 0.0988 | [4] 0.109

CC[N+](CC)(CC)CC(=O)Nc1c(C)cccc1C
inactive: [1] 0.105 | [2] 0.169 | [3] 0.0372 | [4] 0.0518

Cc1cccc(C)c1NC(=O)C[N+](C)(C)C
inactive: [1] 0.174 | [2] 0.0998 | [3] 0.0786 | [4] 0.0656

CCN(CC)CC(=O)Nc1c(C)cccc1C
inactive: [13] 0.148 | [14] 0.0138 | [7] 0.147 | [8] 0.00307 | [1] 0.111 | [2] 0.106 | [15] 0.0507 | [16] 0.127 | [17] 0.13 | [18] 0.0501 | [9] 0.157 | [10] 0.131 | [3] 0.0975 | [4] 0.0477 | [19] 0.00489 | [20] 0.0234 | [21] 0.0246 | [22] 0.018 | [24] 0.0253
active: [23] -0.278
